# Screening data (PubChem BioAssay)
# Vaccinia mCherry: inhibitors of vaccinia virus infection (mCherry reporter signal). Vaccinia virus mCherry reporter infection, fluorescence. Potency, µM (doses to about 36.5 µM), for the others: at the highest dose activity change, negative = inhibition, hits mostly inhibitors. 310,000 compounds, 0.63% hits. AID 720579; calls by dose curve; tested in A549 cells; also: potency is read from the fitted curve at half-maximal effect; % is scaled to controls: 0 for no effect and ±100 for the full control effect; nearly all actives have a fitted effect of over 35% in size
# SARS PLpro yeast-1: blocks SARS-CoV papain-like protease in a yeast assay. S. cerevisiae expressing SARS-CoV PLpro, growth rescue. Potency, µM (titrated, usually from 32.9 µM), for inactives: at the top dose activity, positive = growth rescue, actives largely listed as activators. 330,000 compounds, 0.19% hits; calls by dose curve; also: potency is read from the fitted curve at half-maximal effect; 0% is about no effect; nearly all actives have a fitted effect of over 55% in size
# AmpC detergent: inhibitors of E. coli AmpC beta-lactamase with detergent; AmpC hydrolysis of nitrocefin, absorbance 480 nm, 0.01% Triton; 370,000 compounds, 0.041% hits; AID 485294; Potency, µM (titrated, usually from 114 µM), for inactives: at the top dose activity change, negative = inhibition, actives largely listed as inhibitors; P00811;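 also: potency is read from the fitted curve at half-maximal effect; 0% = no-compound wells and -100% = no-enzyme wells; nearly all actives have a fitted effect of over 25% in size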
# Target sequence (P00811 whole entry, looked up): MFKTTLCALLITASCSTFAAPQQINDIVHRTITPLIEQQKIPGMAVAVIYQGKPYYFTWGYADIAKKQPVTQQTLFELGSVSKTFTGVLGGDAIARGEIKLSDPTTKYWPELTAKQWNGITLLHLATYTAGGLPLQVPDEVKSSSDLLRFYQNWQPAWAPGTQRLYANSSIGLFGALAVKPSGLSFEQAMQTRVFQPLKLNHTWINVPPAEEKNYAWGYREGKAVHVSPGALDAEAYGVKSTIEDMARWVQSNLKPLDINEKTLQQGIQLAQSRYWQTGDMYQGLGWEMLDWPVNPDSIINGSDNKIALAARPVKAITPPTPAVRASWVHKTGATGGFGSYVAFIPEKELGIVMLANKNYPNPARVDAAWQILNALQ
#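 AmpC (5.3 nM in the dispensed reagent) in 20 mM phosphate pH 7.0 with 0.01% (detergent screen) or 0.0001% Triton X-100 was preincubated with compounds for 15 min at room temperature. Nitrocefin was then added from an 800 uM solution, and hydrolysis was followed at 480 nm.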
# Vaccinia Venus: vaccinia inhibition (Venus reporter) | Potency, µM (series often up to 36.5 µM), for inactives: at the top dose activity change, negative = inhibition, usual class: inhibitors | Vaccinia virus Venus reporter expression, fluorescence | 330,000 compounds, 0.46% hits; calls by dose curve; tested in A549 cells; also: potency is read from the fitted curve at half-maximal effect; % is scaled to controls: 0 for no effect and ±100 for the full control effect; nearly all actives have a fitted effect of over 30% in size
# AmpC no deterg: blocks E. coli AmpC beta-lactamase in detergent-free assay; AmpC nitrocefin hydrolysis, absorbance 480 nm, 0.0001% Triton; Potency, µM (series often up to 57.1 µM), for the others: top-dose activity change, negative = inhibition, most hits filed as inhibitors; P00811; 330,000 compounds, 0.52% hits; AID 485341;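 also: potency is read from the fitted curve at half-maximal effect; plate controls were no compound for no effect and no enzyme for full effect; nearly all actives have a fitted effect of over 20% in size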
#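 AmpC (5.3 nM in the dispensed reagent) in 20 mM phosphate pH 7.0 with 0.01% (detergent screen) or 0.0001% Triton X-100 was preincubated with compounds for 15 min at room temperature. Nitrocefin was then added from an 800 uM solution, and hydrolysis was followed at 480 nm.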
# SARS PLpro yeast-2: Validates SARS-CoV PLpro inhibitor hits in yeast | calls only | 1,000 compounds, 19% hits | yeast expressing SARS-CoV PLpro, growth phenotype rescue | shares compounds with SARS PLpro yeast-1; call rule not given here
# Numbers without * were called inactive; i = inactive; ? = inconclusive; . = not tested or not shown; + = active, no number. Most compounds without a hit are left out; they make up all but 1.3% or so of the library. Unless noted, calls follow the shape of the dose curve; as a rule, active = well fitted curve in the direction sought with a large enough effect; inconclusive = small, poorly fitted or top-dose-only effect, or another doubt; inactive = no such curve, though single readings can be large; an effect the other way counts as inactive or inconclusive.
SMILES,Vaccinia mCherry,SARS PLpro yeast-1,AmpC detergent,Vaccinia Venus,AmpC no deterg,SARS PLpro yeast-2
CCCCN1CCc2c(c3ccccc3n2Cc2ccccc2)C1,.,-2.9%,-15.5%,.,12.7%,.
COC(=O)C(Cc1ccccc1)NC(=O)C(CC(C)C)NC(=O)OC(C)(C)C (configuration not stated),-15.9%,-3.9%,?,-14.8%,1.8%,.
CC(C)c1c(C(=O)N2CCCCC2c2cccnc2)cnn1-c1nccc(-c2cccs2)n1 (configuration not stated),?,.,.,-19.6%,.,.
O=C(CCl)Nc1ccc(Oc2cnc3ccccc3n2)cc1,.,10µM*,6.4%,.,-23.1%,+
CNC(=S)N/N=C/c1cc(C)ccc1C,.,6.9%,-0.2%,.,-35.2%,.
Cc1ncc2c(c1CNC(=O)c1ccc3c(c1)OCO3)CCN(C(=O)c1ccoc1)C2,-9.6%,.,.,1.6%,.,.
CN=c1sc(C(=O)Nc2ccccc2)c(C)n1C,-1.5%,-0.6%,-10.4%,-4.3%,-11.5%,.
CCCCC(=O)NNC(=S)NC(=O)CCC,-1.7%,15.8µM*,0.7%,4.8%,-10.6%,i
CCCc1nc(SCC(=O)N2CCC(C)CC2)c2c(=O)n(C)c(=O)n(C)c2n1,i,0.8%,1.0%,-10.3%,48.9%,.
CNC[C@H]1Oc2c(NS(=O)(=O)c3ccccc3)cccc2C(=O)N([C@H](C)CO)C[C@@H]1C,i,10µM*,.,5.0%,-14.9%,i
O=C(CN1C(=O)NC2(CCCC2)C1=O)N1CCN(S(=O)(=O)c2cccc(F)c2)CC1,-16.0%,.,-3.6%,-9.0%,0.0%,i
O=C(CN1CC(c2ccccc2)CC1=O)N/N=C/c1cc(Br)ccc1O (configuration not stated),?,10µM*,-9.2%,?,-15.7%,+
CCC(=O)N1CCc2cc(Br)cc(S(=O)(=O)CCC(=O)Nc3cccc(CC)c3)c21,-14.9%,.,6.8%,-7.2%,.,.
O=C(NCCc1nnc2n1CCN(CC1CC=CCC1)CC2)c1ccc(F)cc1 (configuration not stated),i,.,.,-14.0%,.,.
COCCn1c(SCC(=O)Nc2cc(Cl)ccc2OC)nc2c([nH]c3ccccc32)c1=O,-13.4%,.,6.6%,-13.7%,.,.
CCOC(=O)C1[C@H]2C(=O)N(C(C)c3ccc(OC)cc3)C[C@]23C=C[C@H]1O3 (some centres not stated),.,-0.4%,?,.,-1.9%,.
O=C(Nc1ccccc1)c1ccc(-c2ccc([N+](=O)[O-])cc2)o1,-3.9%,-3.8%,-12.6%,-14.6%,-46.1%,.
NS(=O)(=O)c1ccc(CCNC(=O)c2ccc(Cl)s2)cc1,.,23.5%,1.6%,.,-17.8%,.
CCSc1nnc(N(CCC(=O)O)CCC(=O)O)s1,i,?,?,-10.9%,-10.3%,i
Cc1ccc(S(=O)(=O)NCCSc2nnnn2-c2ccc(Cl)c(C(=O)O)c2)cc1,-0.7%,.,-3.9%,-10.5%,.,.
CC(=O)O[C@H]1C(=O)[C@@]2(C)[C@H]([C@H](OC(=O)c3ccccc3)[C@]3(O)C[C@H](OC(=O)[C@H](O)C(NC(=O)c4ccccc4)c4ccccc4)C(C)=C1C3(C)C)[C@]1(OC(C)=O)CO[C@@H]1C[C@@H]2O (some centres not stated),?,0.3%,-6.6%,-25.1%,211.4%,.
COC(=O)[C@H](C)N(Cc1ccc(Cl)c(Cl)c1)S(=O)(=O)CCN1CCCC1,?,1.9%,.,?,70.9%,.
COc1cc(OC)cc(-c2nc3ccccc3c(=O)n2OC(=O)c2ccccc2C)c1,-18.9%,?,-15.2%,?,-16.4%,+
CC(=O)NC(c1cccc([N+](=O)[O-])c1)c1c(OC(C)=O)ccc2ccccc12 (configuration not stated),-14.1%,.,.,-23.0%,.,.
Cc1c(NC(=O)COc2ccccc2Cl)c(=O)n(-c2ccccc2)n1C,.,-14.4%,?,.,-9.5%,.
SMILES,Vaccinia mCherry,SARS PLpro yeast-1,AmpC detergent,Vaccinia Venus,AmpC no deterg,SARS PLpro yeast-2
COC(=O)c1sc(=S)sc1C(=O)OC,i,6.31µM*,-10.8%,-11.1%,-12.6%,?
O=C(C1COc2cc(S(=O)(=O)Nc3ccc(Cl)cc3)ccc2O1)N1CCCC1 (configuration not stated),-14.3%,.,-7.3%,-12.8%,.,.
CCN(CC)C(=O)[C@H]1C[C@H](CC(=O)NCCCN(C)C)C(=O)N2CCc3c([nH]c4ccc(Cl)cc34)[C@]12C,i,-18.9%,.,?,169.1%,.
Nc1c(Br)cc(/C=C/c2ccnc3ccccc23)cc1Br,7.4%,.,.,-26.9%,.,.
O=c1[nH]c(=O)n(C2CC(O)C(CO)O2)cc1Br (configuration not stated),?,.,.,-20.2%,.,.
CCOC(=O)N1CCC(N2Cc3cccc(C(=O)N4CCN(C5CCCCC5)CC4)c3C2=O)CC1,-9.8%,20µM*,?,-12.7%,13.3%,i
O=C(N/N=C\c1c(O)ccc2ccccc12)c1ccc(Cn2cccn2)o1,4.47µM*,?,-6.7%,?,-16.2%,i
O=C(CSc1n[nH]c(=O)[nH]c1=O)Nc1ccc2c(c1)C(=O)c1ccccc1C2=O,?,-0.5%,?,7.9%,-42.0%,.
O=C(Nc1cccc(S(=O)(=O)N2CCCC2)c1)c1cccc(OC(F)F)c1,-4.4%,3.7%,?,-10.2%,-36.8%,.
Cc1ccccc1NC(=O)/C(=C\c1cccs1)NC(=O)c1ccco1,.,?,-0.2%,.,-17.1%,i
COc1cccc(/C=N/NC(=O)C(C)n2nc(C)c([N+](=O)[O-])c2C)c1O (configuration not stated),?,11.2µM*,-16.8%,?,-45.2%,i
CC1CCCCC1NC(=O)NC(=O)CCl (configuration not stated),-13.9%,?,20.1%,-9.6%,1.0%,+
Cc1ccccc1/C=N/Nc1nc2ccccc2[nH]1,?,-10.4%,0.8%,-11.1%,-28.1%,.
O=C(NCCN1CCOCC1)c1cnn(-c2ncc3c(n2)-c2ccccc2CC3)c1C1CC1,-11.7%,.,.,-7.6%,.,.
C=CCN(CC=C)C(=S)NC(=O)/C=C/c1ccccc1,-13.5%,2.82µM*,?,3.3%,-19.6%,i
O=C(NNC(=O)c1cccnc1SCc1cccc([N+](=O)[O-])c1)c1ccc(F)cc1,-10.3%,-8.8%,-10.4%,-15.4%,-21.3%,.
Cc1nnc(SCC(=O)NNC(=O)C(C)C)[nH]c1=O,-17.2%,22.4µM*,-13.8%,-12.8%,-9.9%,i
O=C1OCC2=C1C(c1ccc3c(c1)OCO3)c1cc3c(cc1O2)OCO3 (configuration not stated),-4.2%,.,.,-26.7%,.,.
COc1cccc(-n2c(SCc3cc(=O)oc4cc(O)c(O)cc34)nc3ccccc3c2=O)c1,?,14.1µM*,-9.8%,-18.6%,?,i
Cc1ccc(N2CC(C(=O)OCC(=O)Nc3ccccc3C)CC2=O)cc1 (configuration not stated),.,?,5.3%,.,-1.2%,?
CC(=O)Oc1ccc(C(=O)[C@H]2[C@H]3C(=O)N(c4ccc5ccccc5c4)C(=O)[C@H]3[C@@H]3C=CC=NN32)cc1,-14.2%,3.16µM*,-7.6%,-3.1%,8.5%,i
